Our source for the cross-linked residues values is article PMC12350791.

Chain of CHTOP (Q9Y3Y2 whole entry): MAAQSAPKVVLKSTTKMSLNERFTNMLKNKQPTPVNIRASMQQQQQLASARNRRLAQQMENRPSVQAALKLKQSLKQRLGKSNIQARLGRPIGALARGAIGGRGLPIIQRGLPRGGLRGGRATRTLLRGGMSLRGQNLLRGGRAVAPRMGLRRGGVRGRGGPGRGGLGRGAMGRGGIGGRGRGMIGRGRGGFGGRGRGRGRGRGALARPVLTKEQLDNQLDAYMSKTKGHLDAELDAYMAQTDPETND
Chain of ERH, P84090 (P84090 whole entry): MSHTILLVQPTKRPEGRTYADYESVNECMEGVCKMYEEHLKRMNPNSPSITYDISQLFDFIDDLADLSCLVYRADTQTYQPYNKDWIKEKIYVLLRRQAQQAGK
Chain of DDX39B, Q13838 (Q13838 whole entry): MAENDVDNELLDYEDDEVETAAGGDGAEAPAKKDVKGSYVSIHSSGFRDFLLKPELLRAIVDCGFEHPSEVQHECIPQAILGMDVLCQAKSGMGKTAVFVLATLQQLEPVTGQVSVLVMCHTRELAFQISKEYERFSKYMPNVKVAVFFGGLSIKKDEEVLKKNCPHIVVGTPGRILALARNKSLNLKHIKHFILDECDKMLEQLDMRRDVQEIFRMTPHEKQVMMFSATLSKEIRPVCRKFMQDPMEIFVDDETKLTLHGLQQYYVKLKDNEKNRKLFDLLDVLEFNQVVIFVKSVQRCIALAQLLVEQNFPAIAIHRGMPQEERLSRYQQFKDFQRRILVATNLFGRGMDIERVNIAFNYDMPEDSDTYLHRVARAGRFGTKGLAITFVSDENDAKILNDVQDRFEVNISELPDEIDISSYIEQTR
Chain of DDX39A, O00148 (O00148 whole entry): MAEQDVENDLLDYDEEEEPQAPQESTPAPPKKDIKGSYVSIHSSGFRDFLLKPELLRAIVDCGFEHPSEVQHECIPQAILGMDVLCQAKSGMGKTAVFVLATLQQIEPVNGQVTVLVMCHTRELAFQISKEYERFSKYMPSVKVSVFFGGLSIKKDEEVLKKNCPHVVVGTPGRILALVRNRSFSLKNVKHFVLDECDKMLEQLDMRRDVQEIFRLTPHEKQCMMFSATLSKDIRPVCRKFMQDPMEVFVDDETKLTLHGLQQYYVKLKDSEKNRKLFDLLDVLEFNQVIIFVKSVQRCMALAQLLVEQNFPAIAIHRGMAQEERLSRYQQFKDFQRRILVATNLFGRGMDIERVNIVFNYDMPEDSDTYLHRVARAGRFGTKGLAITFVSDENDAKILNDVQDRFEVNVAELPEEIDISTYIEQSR

The target in the first test is ACTR2 (UniProt P61160). Briefly: cross-linking mass spectrometry. The note with it: DSBSO, in cells or nuclear extract, not told apart.
As for ARPC4, P59998, the cross-linked residues entry is “K44 - K322”.

In the case of ARPC3, O15145, the cross-linked residues result is recorded as “K61 - K46”. Same read-out and setting: the result for ARPC1B, O15143 reads “K49 - K219”; that for ACTR3, P61158, “K348 - K46”.

Another test addresses CHTOP (UniProt Q9Y3Y2). Briefly: cross-linking mass spectrometry. The note with it: DSBSO, in cells or nuclear extract, not told apart.
As to ERH, P84090, the cross-linked residues entry is on record as “K90 - K30”.

Take DDX39B, Q13838: the cross-linked residues result is given as “K188 - K226”. The same measure, in the same setting: the result for DDX39A, O00148 reads “K187 - K226”.
